# Screening results as filed in PubChem BioAssay.
# In the library only some 10% were active in any assay of this set; here they are far more common.
# Pf growth 96h: P. falciparum growth inhibition at 96 hours; P. falciparum luciferase reporter growth, 96 h; Potency, µM (series often up to 28.7 µM), without a hit: top-dose activity change, negative = inhibition, actives largely listed as inhibitors; 320,000 tested, 6.9% active; active = well fitted inhibition curve with a large enough effect; inconclusive = small, poorly fitted or top-dose-only effect, or another doubt; inactive = no such curve, though single readings can be large or run the other way; also: % is scaled to controls: 0 for no effect and ±100 for the full control effect
#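 Infected RBCs, 2% Hct / 0.05% parasitemia final; luciferase-reporter P. falciparum; cpd 96 h, 37 C, 5% CO2; luciferase detection reagent; luminescence.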
# NS1 function inh: inhibitors of influenza NS1 protein function | Potency, µM (series often up to 46.1 µM), for inactives: at the highest dose activity, positive = more growth | 270,000 tested, 0.4% active; also: actives are rising curves; nearly all actives have a fitted effect of over 50% in size
#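 OD600 was taken as the measure of yeast growth restored by compound in an NS1-expressing S. cerevisiae strain. Cells had been washed out of glucose medium and diluted 1:100 into galactose -URA medium, pH 6.0.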
# SARS PLP yeast: blocks SARS-CoV papain-like protease in a yeast assay; Potency, µM (series often up to 32.9 µM), for inactives: top-dose activity, positive = growth rescue, actives largely listed as activators; 330,000 tested, 0.19% active; S. cerevisiae expressing SARS-CoV PLpro, growth rescue; AID 485353; also: 0% is about no effect; nearly all actives have a fitted effect of over 55% in size
# Pf growth 48h: P. falciparum growth inhibition at 48 hours (one generation) | P. falciparum luciferase growth in erythrocytes, 48 h | Potency, µM (doses to about 28.7 µM), for inactives: top-dose activity change, negative = inhibition, most hits filed as inhibitors | 310,000 tested, 5.9% active | AID 504832; active = well fitted inhibition curve with a large enough effect; inconclusive = small, poorly fitted or top-dose-only effect, or another doubt; inactive = no such curve, though single readings can be large or run the other way; also: % is scaled to controls: 0 for no effect and ±100 for the full control effect
#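 Erythrocytes infected with P. falciparum carrying an integrated firefly luciferase reporter (2% hematocrit, 0.1% parasitemia final) were exposed to compounds in RPMI 1640 with 0.5% Albumax at 37 C, 5% CO2. Growth inhibition was scored as reduced luminescence.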
# Numbers without * were called inactive; ? = inconclusive; . = no result shown. Unless noted, calls follow the shape of the full dose curve. Potency is read from the fitted curve at half-maximal effect.
SMILES,Pf growth 96h,NS1 function inh,SARS PLP yeast,Pf growth 48h
Nc1nc(=S)c2[nH]cnc2[nH]1,?,.,.,8.28µM*
CC(=O)Nc1ccc(S(=O)(=O)N2CCN(c3nc4ccccc4n3CC(C)C)CC2)cc1,-19.6%,-14.6%,3.3%,?
COc1cc(C2NC(=O)NC(C)=C2C(=O)OC2CCCC(C)C2)ccc1O (stereo unspecified),.,7.8%,-2.4%,10.4µM*
CCCc1cc(O)c2c(C)cc(=O)oc2c1,11.7µM*,-41.4%,-10.3%,?
Cc1ccc(NC(=O)C(C)OC(=O)CCN=C2NS(=O)(=O)c3ccccc32)cc1 (stereo unspecified),16.1%,.,-1.0%,40.5%
COc1ccc(NC(=O)CCOc2ccccc2C)cc1S(=O)(=O)N1CCCCC1,?,.,3.3%,11.7µM*
Nc1nnc(Cc2ccc(F)cc2)s1,1.9%,-0.8%,-0.4%,10.4µM*
CC(=O)c1cccc(N2C(=NC(=O)C3CCCCC3)SC3CS(=O)(=O)CC32)c1 (stereo unspecified),-0.4%,-2.0%,4.9%,-2.6%
Cc1cccc2c1-c1sc(C(=O)Nc3cccc([N+](=O)[O-])c3C)cc1CO2,0.738µM*,?,21.0%,-4.8%
CCN(CC)S(=O)(=O)c1cccc(NC(=O)C(=O)c2c(-c3ccccc3)cc3ccccn23)c1,7.38µM*,0.4%,-12.1%,.
O=C(Nc1nc2ccccc2n1Cc1ccccc1)c1ccc(COc2ccccc2[N+](=O)[O-])o1,?,29.8%,5.1%,1.85µM*
O=C(CCNS(=O)(=O)c1ccc(OC(F)(F)F)cc1)NC1CC1,.,.,3.1%,.
COc1cc(OC)c2ccc(=O)oc2c1C(CCN1CCN(c2ccccc2)CC1)c1ccc(N(C)C)cc1 (stereo unspecified),10.4µM*,-4.3%,1.2%,11.7µM*
CC1(C)Cc2nc(-c3ccccc3)nc(SCC(O)CO)c2CO1 (stereo unspecified),10.4µM*,?,0.0%,-6.7%
CC(Oc1ccc(F)cc1Br)c1nc2ccccc2c(=O)[nH]1 (stereo unspecified),?,-32.1%,-7.1%,9.28µM*
CCOC(=O)c1c(NC(=O)C(=O)N/N=C/c2ccccc2O)sc2c1CCCCC2,0.928µM*,-6.1%,?,0.657µM*
Cc1cccc(NS(=O)(=O)c2cc3c4c(c2)CC(=O)N4CCC3)c1C,75.0%,10.7%,1.3%,?
O=C(CCC(=O)c1ccc(F)cc1)Nc1cccnc1,-100.8%,-8.7%,30.6%,41.1%
Cc1ccc(Nc2cc(C)c3ccc(O)cc3n2)cc1C,?,-52.2%,-0.8%,?
CCC1=C(OC(=O)N(CC)CC)N2C(=O)OC(=NCCc3c[nH]c4ccccc34)[C@]2(Cc2ccccc2)[C@H]2C1=CC[C@H]1C(=O)N(c3ccccc3)C(=O)[C@H]12,?,8.6%,1.4%,13.1µM*
COc1cc(CNC(=O)C2CCCC2)cc(OC)c1OC,20.5%,0.9%,2.7%,9.2%
O=C(CCC1CCCN(C(=O)c2cncs2)C1)NCc1ccc(F)c(F)c1 (stereo unspecified),8.28µM*,-1.5%,0.2%,46.0%
CN(C(=O)Nc1ccc(Cl)cc1Cl)[C@H]1c2cc(Br)ccc2OC[C@H]1CO,?,-18.5%,-25.2%,8.28µM*
COc1ccc(NC(=O)CNC(=O)c2nn(-c3ccc(OC)cc3OC)c(=O)c3ccccc23)c(OC)c1,3.29µM*,1.1%,-0.4%,?
CC(=O)NCC1(O)CCCC(C)C1 (stereo unspecified),?,0.3%,-0.9%,2.8%
SMILES,Pf growth 96h,NS1 function inh,SARS PLP yeast,Pf growth 48h
CCNCCC(CCC(C)C)c1ccc2c(c1)OCO2 (stereo unspecified),2.94µM*,0.0%,-0.6%,?
O=C(CN(Cc1ccc(F)cc1)C(=O)CNS(=O)(=O)c1ccc(Cl)cc1)NCC1CCCO1 (stereo unspecified),?,?,1.1%,-1.3%
CCc1nc2nc(C)cc(Nc3cccc(C(F)(F)F)c3)n2n1,14.9%,3.8%,-3.3%,2.08µM*
CSc1c(CC(=O)NCCCO)n(Cc2ccccc2)c2ccccc12,9.28µM*,-6.1%,-3.5%,-13.8%
Cc1cc(Br)c(NC(=O)CSc2n[nH]c(N)n2)c(Br)c1,.,.,-0.4%,.
COc1cccc(OCC(=O)O/N=C(\N)c2ccc(OC)c(OC)c2)c1,6.57µM*,0.7%,4.2%,15.0%
COCc1cc(C)nc(N2CCCCC2)c1C#N,-3.9%,4.1%,-9.2%,-2.8%
CCOC(=O)C1=C(COc2ccccc2)NC(=O)NC1c1ccc(Br)cc1 (stereo unspecified),3.29µM*,10.0%,-6.0%,?
CCCn1c(NC(=O)c2ccco2)nc2ccccc21,43.4%,-14.9%,-7.0%,?
N#Cc1ccc(COC(=O)c2cnc(Cl)c(Cl)c2)cc1,-14.4%,-1.1%,10.1%,11.8%
CC(C)C(C(=O)NCc1ccco1)N(C(=O)CNS(=O)(=O)c1ccccc1)C1CCCC1 (stereo unspecified),-13.8%,-7.3%,3.2%,?
COc1ccccc1N1CCN(CC(=O)Nc2ccccc2C(=O)NC(C)c2ccccc2)CC1 (stereo unspecified),?,.,-5.0%,11.7µM*
COc1ccccc1N(C(=O)CNS(=O)(=O)c1ccccc1)C(C(=O)NCc1ccco1)C(C)C (stereo unspecified),5.22µM*,-6.9%,4.6%,?
COc1cc(OC)c2c(-c3ccccc3)cc(=O)oc2c1C(CC(=O)N1CCOCC1)c1ccc(N(C)C)cc1 (stereo unspecified),?,-46.7%,0.5%,7.38µM*
CCCn1c(SCC(=O)Nc2cc(S(=O)(=O)N(C)C)ccc2OC)n[nH]c1=O,5.7%,.,-1.2%,-5.5%
CN(C)S(=O)(=O)c1ccc(N2CCCC2)c(C(=O)N2CCN(S(=O)(=O)c3ccc(F)cc3)CC2)c1,?,.,2.4%,?
CN(C(=O)CSc1nc(-c2ccccc2)cn1N)C(c1ccccc1)c1ccccc1,.,18.5%,-11.7%,11.7µM*
O=C(NCCOc1ccc(F)cc1)C1CCC(=O)N(CC2CCCCC2)C1 (stereo unspecified),?,-9.6%,26.8%,?
CCN(CC(=O)Nc1ccc(NC(C)=O)cc1)C(=O)/C=C/c1cn(-c2ccccc2)nc1-c1cccs1,?,.,2.4%,?
CCOc1ccc(CN(C)CC(O)COC(c2ccc(OC)cc2)c2ccc(OC)cc2)cc1 (stereo unspecified),10.4µM*,8.6%,0.1%,10.4µM*
CCOC(=O)C1=C(c2ccccc2)NC(SC)=C(C#N)C1c1cccnc1 (stereo unspecified),11.7µM*,-17.3%,-2.4%,?
